Inconclusive results are not listed. Active and inactive are the calls of the source. The call rests on the fitted dose curve; in most records, active means well fitted inhibition curve with a large enough effect; inconclusive means small, poorly fitted or top-dose-only effect; inactive means flat fitted curve, though single readings scatter.
Each compound was assayed against Dual specificity tyrosine-phosphorylation-regulated kinase 1A (Homo sapiens) (UniProt Q13627) (assay: Confirmation Assay for Inhibitors of Dyrk1a (Kinase-Glo Assay): KU probe). Settings: Kinase-Glo ATP luminescence; series mostly up to 76.9 µM.
Procedure, shortened: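 Human Dyrk1A at 5nM with 8uM DYRKtide and 2uM ATP in 25mM Tris-HCl pH 7.5, 10mM MgCl2, 0.5mM EGTA, 5mM cysteine, 0.01% Triton X-100; 2 h at room temperature. Residual ATP read by Kinase-Glo luminescence.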

Row | Structure (SMILES) | Potency
1 | Brc1ccc(CNc2ccnc(-c3ccc4c(c3)OCO4)n2)cc1Br | inactive
2 | Clc1ccc(CNc2nccc(-c3ccc4c(c3)OCO4)n2)cc1Cl | 164 nM (active)
3 | COc1cccc(-c2ccnc(NCc3ccc(Cl)c(Cl)c3)n2)c1 | 5820 nM (active)
4 | c1cncc(CNc2ccnc(-c3ccc4[nH]ncc4c3)n2)c1 | 654 nM (active)
5 | CCCN(C)c1ncnc2ccc(-c3ccc4c(c3)OCO4)cc12 | 260 nM (active)
6 | Clc1ccc(CNc2nccc(-c3ccc4[nH]ncc4c3)n2)cc1Cl | 328 nM (active)
7 | CN(CC1CCCCO1)c1ncnc2ccc(-c3ccc4c(c3)OCO4)cc12 (configuration not stated) | 207 nM (active)

Source: PubChem BioAssay AID624093 (National Center for Advancing Translational Sciences (NCATS), 2012)
